Screens: PubChem, National Center for Advancing Translational Sciences (NCATS)
Only some compounds are listed: those with a hit (about 12% of all), similar ones and a draw of the others.
JMJD2A Tudor inh: qHTS Assay for Inhibitors of JMJD2A-Tudor Domain; Lysine-specific demethylase 4A (Homo sapiens), O75164; AlphaScreen JMJD2A-Tudor / H3K4me3 peptide binding; Potency, µM (top dose mostly 114 µM), actives largely listed as inhibitors; 4.4% of 390,000 active; further: nearly all actives have a fitted effect of over 50% in size
HP1b chromo inh: HTS for Inhibitors of HP1-beta Chromodomain Interactions with Methylated Histone Tails; Potency, µM (series often up to 114 µM), usual class: inhibitors; AlphaScreen HP1-beta / biotin-H3K9me3 peptide binding; 0.56% of 390,000 active; further: nearly all actives have a fitted effect of over 70% in size
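AlphaScreen: HP1-beta (50 nM) preformed 30 min with biotin-H3(1-18)K9me3 peptide (50 nM) in PBS pH 7.4, 0.01% Tween-20. Compound added for 30 min at RT, then streptavidin donor/nickel chelate acceptor beads (10 ug/mL) for 30 min.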
BAZ2B inh: qHTS Assay for Inhibitors of BAZ2B | Bromodomain adjacent to zinc finger domain protein 2B (Homo sapiens), Q9UIF8 | AlphaScreen BAZ2B-H3K14Ac peptide displacement | Potency, µM (titrated, usually from 114 µM), most hits filed as inhibitors | 4.4% of 360,000 active | AID 504333, 2011; further: nearly all actives have a fitted effect of over 60% in size
Target sequence (Q9UIF8 whole entry, looked up, the tested form may be a part): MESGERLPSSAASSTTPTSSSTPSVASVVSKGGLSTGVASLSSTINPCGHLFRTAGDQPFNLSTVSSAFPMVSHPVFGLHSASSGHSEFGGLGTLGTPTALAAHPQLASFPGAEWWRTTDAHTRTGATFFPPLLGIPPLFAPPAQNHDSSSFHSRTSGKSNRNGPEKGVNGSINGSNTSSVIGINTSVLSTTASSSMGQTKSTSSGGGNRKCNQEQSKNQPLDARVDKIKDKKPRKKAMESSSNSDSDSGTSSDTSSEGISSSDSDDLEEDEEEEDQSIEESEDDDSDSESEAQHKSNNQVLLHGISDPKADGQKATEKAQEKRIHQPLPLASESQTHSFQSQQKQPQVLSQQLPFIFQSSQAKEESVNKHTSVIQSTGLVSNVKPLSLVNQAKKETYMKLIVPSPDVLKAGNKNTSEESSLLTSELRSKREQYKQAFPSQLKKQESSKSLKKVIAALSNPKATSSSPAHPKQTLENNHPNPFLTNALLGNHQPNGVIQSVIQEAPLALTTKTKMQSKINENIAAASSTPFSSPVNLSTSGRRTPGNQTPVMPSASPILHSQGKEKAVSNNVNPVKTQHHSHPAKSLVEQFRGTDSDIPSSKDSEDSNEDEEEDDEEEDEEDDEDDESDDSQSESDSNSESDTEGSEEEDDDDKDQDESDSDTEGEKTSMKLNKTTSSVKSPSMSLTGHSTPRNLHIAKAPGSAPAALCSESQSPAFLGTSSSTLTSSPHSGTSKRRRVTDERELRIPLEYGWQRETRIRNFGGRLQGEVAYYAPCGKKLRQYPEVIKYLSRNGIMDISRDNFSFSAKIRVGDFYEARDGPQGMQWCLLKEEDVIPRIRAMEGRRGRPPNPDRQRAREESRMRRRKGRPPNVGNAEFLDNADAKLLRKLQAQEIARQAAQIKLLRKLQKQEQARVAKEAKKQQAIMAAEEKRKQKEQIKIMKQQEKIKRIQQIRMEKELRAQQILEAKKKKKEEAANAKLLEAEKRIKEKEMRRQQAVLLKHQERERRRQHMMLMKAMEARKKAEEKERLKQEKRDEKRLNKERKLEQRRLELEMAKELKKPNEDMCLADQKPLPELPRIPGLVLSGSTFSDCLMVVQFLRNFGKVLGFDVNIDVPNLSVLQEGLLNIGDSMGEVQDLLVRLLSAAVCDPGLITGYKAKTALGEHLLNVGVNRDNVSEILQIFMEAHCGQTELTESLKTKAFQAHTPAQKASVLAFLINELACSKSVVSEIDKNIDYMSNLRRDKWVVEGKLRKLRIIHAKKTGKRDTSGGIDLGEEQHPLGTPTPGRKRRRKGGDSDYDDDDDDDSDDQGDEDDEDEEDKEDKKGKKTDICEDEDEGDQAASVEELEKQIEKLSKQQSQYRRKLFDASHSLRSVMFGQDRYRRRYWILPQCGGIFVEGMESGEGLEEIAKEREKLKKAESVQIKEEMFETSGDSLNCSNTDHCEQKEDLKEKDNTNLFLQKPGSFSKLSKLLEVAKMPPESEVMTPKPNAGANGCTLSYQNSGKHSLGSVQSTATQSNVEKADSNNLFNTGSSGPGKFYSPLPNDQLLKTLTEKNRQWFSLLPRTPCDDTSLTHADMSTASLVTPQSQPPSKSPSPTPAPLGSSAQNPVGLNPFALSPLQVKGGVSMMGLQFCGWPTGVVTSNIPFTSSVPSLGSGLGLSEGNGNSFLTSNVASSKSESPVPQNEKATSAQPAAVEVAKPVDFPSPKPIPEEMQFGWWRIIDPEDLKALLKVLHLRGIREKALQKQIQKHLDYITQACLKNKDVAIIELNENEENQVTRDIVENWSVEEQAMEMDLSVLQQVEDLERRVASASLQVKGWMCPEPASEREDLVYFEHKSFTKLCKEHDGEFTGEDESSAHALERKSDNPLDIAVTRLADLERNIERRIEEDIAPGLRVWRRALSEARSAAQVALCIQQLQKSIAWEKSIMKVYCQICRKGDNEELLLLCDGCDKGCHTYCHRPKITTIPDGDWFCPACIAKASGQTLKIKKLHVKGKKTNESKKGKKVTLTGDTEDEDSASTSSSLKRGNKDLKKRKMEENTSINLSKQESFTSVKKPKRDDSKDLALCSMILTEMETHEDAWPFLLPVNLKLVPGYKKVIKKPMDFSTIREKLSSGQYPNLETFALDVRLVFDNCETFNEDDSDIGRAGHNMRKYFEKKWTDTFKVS
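Complex of BAZ2B and biotin-H3K14Ac (50 nM apiece) forms over 30 min at RT, then faces library compounds up to 110 uM for another 30 min; AlphaScreen beads added, 20 min dark incubation, luminescence read.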
G9a inh: qHTS Assay for Inhibitors of Histone Lysine Methyltransferase G9a; 8.8% of 350,000 active; G9a H3K9 monomethylation, AlphaScreen, 2 h; Potency, µM (highest dose often 102 µM), actives largely listed as inhibitors; AID 504332, 2011; Histone-lysine N-methyltransferase EHMT2 (Homo sapiens), Q96KQ7; further: nearly all actives have a fitted effect of over 75% in size
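G9a (20 nM) preincubated 15 min RT with compounds, then 500 nM biotinylated H3K9 peptide and 20 uM SAM added; 2 h RT reaction. Monomethyl-H3K9 product detected by AlphaScreen with anti-H3K9me1 antibody, streptavidin donor and anti-rabbit IgG acceptor beads.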
Sfp PPTase inh: qHTS Assay for Inhibitors of Bacillus subtilis Sfp phosphopantetheinyl transferase (PPTase) | 4'-phosphopantetheinyl transferase ffp (Bacillus subtilis), Q9F4F7 | Biochemical Sfp PPTase activity, qHTS | Potency, µM, hits mostly inhibitors | 3.5% of 310,000 active;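 further: the enzyme is Sfp with the accession as filed and its product quenches rhodamine fluorescence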
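With Hepes-Na pH 7.6 buffer containing 10 mM MgCl2, Sfp (15 nM) modified BHQ-2-YbbR (12.5 uM) using rhodamine-CoA (5 uM). Two reads 30 minutes apart at 525/598 nm yielded each well's rate.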
Large screens that a line does not name were inactive. The call rests on the fitted dose curve; in most records, active means well fitted curve in the direction sought with a large enough effect; inconclusive means small, poorly fitted or top-dose-only effect, or another doubt; inactive means no such curve, though single readings can be large; an effect the other way counts as inactive or inconclusive.

C=CCn1c(SCc2n[nH]c(=S)n2-c2ccccc2)nnc1-c1ccccc1	JMJD2A Tudor inh 11.2µM, G9a inh 11.2µM
O=C(/C=C/c1ccco1)Nc1ccccc1N1CCCCC1	HP1b chromo inh inconclusive, BAZ2B inh inconclusive, G9a inh 50µM
C#CCOCCOCCOCCNc1nc(N2CCN(C(=O)[C@H](CCC(=O)O)n3cc([C@@H](N)[C@H](C)CC)nn3)CC2)nc(N2CCN(C(=O)[C@H](CCC(=O)O)n3cc([C@@H](N)CCSC)nn3)CC2)n1	JMJD2A Tudor inh 50.1µM (no result: BAZ2B inh, G9a inh, Sfp PPTase inh)
COc1ccccc1CCC(=O)N1CCN(C(=O)c2ccccc2)CC1	none
CCC1(C)Cc2ccccc2-c2c1c(=O)n(-c1ccc(C)cc1)c1nnnn21 (centres undefined)	G9a inh 50µM
O=C(Cn1c(=O)nc(-c2ccccc2)c2ccccc21)NCCc1ccccc1	none (no result: Sfp PPTase inh)
Cn1c(=O)c2[nH]c(CN3CCCCC3)nc2n(C)c1=O	JMJD2A Tudor inh 4µM, HP1b chromo inh inconclusive (no result: BAZ2B inh, G9a inh, Sfp PPTase inh)
CC(=O)Nc1ccc2nc(CN3CCN(Cc4ccc(F)cc4)C(CCO)C3)ccc2c1 (centres undefined)	Sfp PPTase inh 79µM (no result: G9a inh)
CCN(C(=O)c1cc2c(=O)oc3ccc(C)cc3c2s1)c1ccccc1C	none (no result: Sfp PPTase inh)
CN(C)Cc1cc(O)c(CN(C)C)cc1O	JMJD2A Tudor inh 0.79µM, HP1b chromo inh inconclusive, BAZ2B inh 22µM, G9a inh 1.4µM, Sfp PPTase inh 25µM
CCOC(=O)C1=C(C)N(CCCCCC(=O)O)C(=O)NC1c1ccccc1Cl (centres undefined)	BAZ2B inh inconclusive, G9a inh 56µM, Sfp PPTase inh inconclusive
Cc1ccc2nc(SCC(=O)c3ccc(O)cc3O)[nH]c2c1	Sfp PPTase inh 50µM (no result: G9a inh)
CCCCN(Cc1cc2ccccc2[nH]c1=O)C(=O)c1cccc(Cl)c1	none (no result: Sfp PPTase inh)
COCCN(C(=O)CCl)C(C(=O)NC1CCCCC1)c1ccccc1C (centres undefined)	none
COc1ccccc1CNc1nc(-c2cc(C)n(C)c2C)cs1	JMJD2A Tudor inh 40µM, BAZ2B inh 40µM, G9a inh 10µM
COc1ccc(NC(=O)c2cc(-c3ccc(C)o3)nc3ccccc23)cc1OC	JMJD2A Tudor inh 56µM, G9a inh inconclusive, Sfp PPTase inh 22µM
CCOC(=O)CN1CC23C=CC(O2)C(C(=O)Nc2cc(OC)ccc2OC)C3C1=O (centres undefined)	none
Cc1cc(-c2nc(C)c(C(=O)NNS(=O)(=O)c3ccc(Cl)cc3Cl)s2)no1	JMJD2A Tudor inh inconclusive, G9a inh 40µM
S=C(c1cn(CCOc2cccc3ccccc23)c2ccccc12)N1CCCC1	JMJD2A Tudor inh inconclusive, G9a inh inconclusive
COc1ccc(/C=N/NC(=O)CCn2c3ccccc3c3ccccc32)cc1O	JMJD2A Tudor inh inconclusive
CCOc1ccccc1N1CCN(Cc2ccc(OC)c(OC)c2OC)CC1	JMJD2A Tudor inh 3.98µM, HP1b chromo inh inconclusive, BAZ2B inh inconclusive, G9a inh inconclusive
O=C(COc1ccc2cc(-c3ccccc3)c(=O)oc2c1)NCC1CCC(C(=O)O)CC1 (centres undefined)	G9a inh inconclusive
Cc1nn(C)cc1/C=N\NC(=O)c1csc2c1CCCC2	none
COc1cccc(-n2c(Cc3cc(=O)[nH]c(=O)[nH]3)nnc2SC(C)C)c1	G9a inh 40µM
O=C(NC1(C(F)(F)F)Oc2ccccc2O1)N1CCCC1	JMJD2A Tudor inh inconclusive, G9a inh 6.31µM
Cc1ccccc1OCC(=O)NCC(c1cccs1)N1CCOCC1 (centres undefined)	none (no result: Sfp PPTase inh)
c1ccc(-c2nnc(N3CCCC3)nc2-c2ccccc2)cc1	none
CCc1ccc(NC(=O)CC2C(=O)N(c3ccc(C)cc3)C(=O)N2C2CCCC2)cc1 (centres undefined)	none (no result: Sfp PPTase inh)
COc1ccc(N2CCN(C(=O)Cc3ccc(S(=O)(=O)N4CCOCC4)s3)CC2)cc1	JMJD2A Tudor inh 44.7µM, HP1b chromo inh 50.1µM, BAZ2B inh 39.8µM, G9a inh 44.7µM
CCN(CC)CCn1c2c(c(SCC(=O)Nc3cccc4ccccc34)nc1=O)CCC2	G9a inh inconclusive (no result: Sfp PPTase inh)
O=[N+]([O-])c1ccc(/C=N/Nc2ccc3ccccc3c2)o1	JMJD2A Tudor inh 7.08µM, HP1b chromo inh inconclusive, BAZ2B inh 8.91µM, G9a inh 10µM
Cc1ccc(NC(=O)C2COc3ccccc3O2)cc1S(=O)(=O)N1CCCCC1 (centres undefined)	none (no result: Sfp PPTase inh)
O=C(COc1ccc(F)cc1)NNC(=O)Cn1ccc(C(F)(F)F)n1	none (no result: BAZ2B inh, G9a inh, Sfp PPTase inh)
Cc1ccc(CN2CCN(/N=C/c3ccccc3)CC2)cc1	JMJD2A Tudor inh inconclusive, HP1b chromo inh inconclusive, BAZ2B inh inconclusive, G9a inh inconclusive
CCOC(=O)CN1C(=O)N[C@@H](c2ccc(Br)cc2)C(C(=O)OC)=C1C	none
COc1cccc(CNCCCSc2nnnn2C)c1OC	none (no result: Sfp PPTase inh)
Cc1ccc(NS(=O)(=O)c2cc(NC(=O)c3ccc4c(c3)NC(=O)CS4)ccc2Cl)c(C)c1	HP1b chromo inh inconclusive, G9a inh 2.82µM, Sfp PPTase inh 15.8µM
O=C(C[n+]1ccc(C(=O)N/N=C/c2ccc(Cl)cc2Cl)cc1)c1ccccc1	JMJD2A Tudor inh inconclusive, G9a inh 50µM
Cc1cccc(CN2CCN(CC(=O)O)C2=O)c1	G9a inh inconclusive, Sfp PPTase inh 89µM
OCCN(Cc1ccccc1)Cc1ncccc1O	none (no result: BAZ2B inh, G9a inh, Sfp PPTase inh)
CCn1c(C)cc(C=C2C(=O)c3ccccc3C2=O)c1C	G9a inh inconclusive
COc1ccc(CCC(=O)NNC(=O)Nc2ccc(OC)c(OC)c2)cc1	none
COc1cc(NC(=O)c2cnc(N)s2)cc(C(=O)Nc2cccc(C(F)(F)F)c2)c1	JMJD2A Tudor inh 32µM, BAZ2B inh 20µM, G9a inh inconclusive
CCOC(=O)C1CCCN(S(=O)(=O)c2cc3c4c(c2)CCN4C(=O)CC3)C1 (centres undefined)	G9a inh inconclusive (no result: Sfp PPTase inh)
Cc1cc(OCCN2CCCCCC2)ccc1[N+](=O)[O-]	JMJD2A Tudor inh inconclusive, HP1b chromo inh inconclusive, BAZ2B inh 56µM, G9a inh 25µM
Cc1ccc(OCc2ccc(-c3nc(C#N)c(NCc4cccnc4)o3)o2)cc1	JMJD2A Tudor inh 20µM, HP1b chromo inh inconclusive, BAZ2B inh 17.8µM, G9a inh 11.2µM (no result: Sfp PPTase inh)
Clc1ccc(CSc2nccn2Cc2ccccc2)cc1	JMJD2A Tudor inh 3.2µM, BAZ2B inh inconclusive
COc1ccc(N2CCN(CCCNC(=O)c3cc(Nc4ccc(OC)cc4OC)nc4ccccc34)CC2)cc1	JMJD2A Tudor inh 25µM, HP1b chromo inh inconclusive, BAZ2B inh 16µM, G9a inh 13µM (no result: Sfp PPTase inh)
Cc1[nH]c(C)c(S(=O)(=O)N2CCN(c3ccccc3)CC2)c1C(=O)N1CCCC1	G9a inh 45µM
CCOc1ccc(NC(=S)N(CCCN2CCCC2)Cc2cccn2Cc2ccc(Cl)cc2)cc1	JMJD2A Tudor inh inconclusive, BAZ2B inh inconclusive, G9a inh 39.8µM
CCOC(=O)NC1(Nc2cccc(Cl)c2)Oc2ccccc2O1	JMJD2A Tudor inh 40µM, HP1b chromo inh inconclusive, G9a inh 2µM, Sfp PPTase inh inconclusive
COc1ccccc1OCCn1c(C(C)Oc2ccccc2)nc2ccccc21 (centres undefined)	G9a inh inconclusive (no result: Sfp PPTase inh)
Cc1nc2ccccn2c1C(=O)N/N=C/c1ccc([N+](=O)[O-])o1	JMJD2A Tudor inh 39.8µM, HP1b chromo inh inconclusive, BAZ2B inh 44.7µM, G9a inh 50.1µM
N=c1c2c(-c3ccccc3)c(-c3ccccc3)n(Cc3ccco3)c2ncn1CCCn1ccnc1	JMJD2A Tudor inh inconclusive, BAZ2B inh inconclusive, G9a inh inconclusive
COc1ccc(S(=O)(=O)Nc2cc3c4c(c2)CCN4C(=O)CC3)cc1	none (no result: Sfp PPTase inh)
Cn1c(CSCc2ccc(F)cc2)n[nH]c1=S	JMJD2A Tudor inh 28.2µM (no result: G9a inh)
CC(=O)c1cccc(NC(=O)/C(=C\c2ccco2)NC(=O)c2ccco2)c1	none
